Assay results reported in PubChem BioAssay AID686971 (National Center for Advancing Translational Sciences (NCATS), 2013).
In all, about 360,000 compounds went through this assay and about 7,500 (2.1%) were called active. About 8% were inconclusive and are not listed. This is one part of a sample in which actives are shown more often than they occur. A number with no mark means an inactive call. Calls follow the shape of the dose curve; as a rule, active = well fitted cell-killing curve with a large enough effect; inconclusive = small, poorly fitted or top-dose-only effect, or effect the other way, or another doubt; inactive = no such curve, though single readings can be large or run the other way.

Experiment: qHTS for induction of synthetic lethality in tumor cells producing 2HG: qHTS for the HT-1080-IDH1KD cell line;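 as to activity, negative = toxicity: 0% = DMSO wells and -100% = cell-free medium wells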
Conditions: HT-1080 IDH1 knockdown viability, ATP luminescence, 48 h; series mostly up to 46.1 µM; activity, negative = toxicity: at the top concentration
How it was run: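 Using the IDH1-knockdown HT-1080 line run in the same batch and compound series as the NT line, viability after 48 h at 37 °C was determined by CellTiter-Glo luminescence and expressed as % activity.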
Potency is read from the fitted curve at half-maximal effect.

SMILES	Potency	activity, negative = toxicity
CC1=CC(C)(C)NC(=S)N1c1ccccc1	11.2 µM (active)	
Cc1ccc(CNC(=O)CCNC(=O)Cn2ccc3ccccc3c2=O)cc1		-10.7%
CCCCNC(=O)C1CCCNC1=O (stereo not given)		5.05%
O=C1CCC(=O)N1CCC(=O)N(C(=O)NC1CCCCC1)C1CCCCC1		-1.14%
CCCS(=O)(=O)NC(=O)C1(C)CCCN(C(=O)c2ccnc(Cl)c2)C1 (stereo not given)		0.0267%
COc1ccc(OC)c(Cc2cnc3nc(N)nc(N)c3c2C)c1	0.0103 µM (active)	
O=C(CNC(=O)N1CC(=O)Nc2ccccc21)Nc1ccc(Br)cc1F		0.202%
O=C(OC1CC2CC1[C@H]1CCCCN1C2=O)N1CCOCC1 (stereo not given in full)		4.09%
COc1cc(/C=N\NC(=O)C2C(=O)NCC2c2ccccc2)cc(OC)c1O (stereo not given)		2.02%
COc1ccc(CNc2ncnc3ccccc23)cc1		-4.12%
CC(=O)c1cc(CN2CCC(C(=O)Nc3cccc(-c4cscn4)c3)CC2)cs1		-24.4%
C=C1c2c(Cl)ccc(O)c2C(O)=C2C(=O)[C@]3(O)C(O)=C(C(N)=O)C(=O)[C@@H](N(C)C)[C@@H]3[C@@H](O)C12 (stereo not given in full)	18.4 µM (active)	
COc1ccc(NC(=O)c2nc(-n3nc(C)cc3C)ccc2Cl)cc1Cl		4.15%
Cn1cc([N+](=O)[O-])c(C(=O)Nc2ccc3c(c2)OCCO3)n1	11.2 µM (active)	
CCCC(=O)N1CCC1(C)C(=O)Nc1ccc(-n2cncn2)cc1 (stereo not given)		0.229%
CCC(=O)Nc1ccc2nc(C)n(Cc3ccccc3Cl)c(=O)c2c1		0.259%
CN(C)CCNC(=O)c1cccc(-c2cnc3c(NC=O)cc(-c4cccc(C(F)(F)F)c4)cn23)c1	18.4 µM (active)	
O=C1c2ccccc2C(=O)N1CCC#Cc1ccc2cc(C3(O)CCCCC3)oc(=O)c2c1		12.8%
CC1(C)C2CCC1(C)C(OC(=O)c1ccc(O)cc1)C2 (stereo not given)		-11.3%
OC[C@@H]1CN(C2CCCC2)C[C@H](n2cnc3c(NC4CCC4)ncnc32)O1		0%
CCN1C(=O)[C@@H]2[C@@H]3CN(S(=O)(=O)c4ccccc4C)[C@@H](c4ccc(Cl)cc4)[C@@H]3C(=O)C[C@@H]2C1=O		4.33%
CCc1ccc(CNC(=O)C2CC(=O)N(CCc3ccc(C)cc3)C2)cc1 (stereo not given)		-11.8%
CN(C)c1ccc(C2N(C)C(=O)c3ccccc3N2C)cc1 (stereo not given)		-14.3%
COc1ccc(C2=NN(c3ccccc3)C(c3cccs3)C2)cc1 (stereo not given)		-0.443%
Cc1[nH]c2ccccc2c1C(=O)CN1CCCC(C)C1 (stereo not given)		-0.222%

SMILES	Potency	activity, negative = toxicity
Cc1cc(Cl)ccc1-c1nc(NCCN(C)C)nc2ccsc12	23.1 µM (active)	
Cc1ccn2c(-c3csc(Nc4ccc(C(=O)O)cc4)n3)c(C)nc2c1		-27.7%
CCCCc1nnc(NC(=O)CS(=O)(=O)Cc2ccccc2)s1		-1.65%
COc1ccc(C(CNC(=O)c2ccc(OCc3cscn3)cc2)N2CCCC2)cc1 (stereo not given)		-1.11%
CC(=O)NC(c1ccccc1)c1nc(-c2ccccc2C)cs1 (stereo not given)		2.07%
O=C1C=C(NS(=O)(=O)c2ccccc2)C(=O)c2ccccc21		-20.1%
CC1(C)OC(=O)C2=C(C[C@@H](C3CCCC3)O[C@@H]2c2ccc(Cl)cc2)O1		8.76%
CCOc1ccc(C2C(C(=O)NC)=C(C)Nc3nc4ccccc4n32)cc1OC (stereo not given)		8.97%
COCOc1cccc(CN2CCC(C)(Oc3ccc(SC)cc3)C2)c1 (stereo not given)		-8.36%
CC(C)c1nccn1S(=O)(=O)c1cc([N+](=O)[O-])ccc1Cl		2.08%
COc1ccc(-c2c(C)cc3oc(=O)cc(-c4ccccc4)c3c2C)cc1F		13.4%
COc1ccc(/C=C(\C#N)c2c[nH]c3ccccc23)cc1	0.731 µM (active)	
COc1ccc(-c2csc(C(O)c3cccc(Cl)c3)n2)cn1 (stereo not given)		-28.4%
CCCC(=O)N1CCC1(C)C(=O)NCc1ccc(C(C)C)cc1 (stereo not given)		19.5%
C/C(=N\NC(=O)Cc1ccc(Cl)cc1)c1ccccn1	2.51 µM (active)	
CCC(C)CN1C(=O)CSCC1(C)C(=O)NCc1ccccc1 (stereo not given)		24.8%
COc1ccc(NC(=O)c2sc(=O)n(Cc3ccc(S(=O)(=O)N(C)C)cc3)c2C)cc1		-1.83%
Cc1cc(Br)cn2c(Cc3ccsc3)c(-c3ccc(C#N)cc3)nc12		-12.2%
O=C1CC(c2ccccc2)=NN1c1ccc([N+](=O)[O-])cc1	20.6 µM (active)	
CC1(C)CCSC(/C=C/c2ccccc2)=N1	25.9 µM (active)	
COc1ccc(Br)cc1/C=N/Nc1ccc(Cl)c(C(=O)O)c1		-10.5%
CC1(C(=O)O)CCN1C(=O)/C=C/c1ccccc1 (stereo not given)		-1.28%
CCOC(=O)C1(CCOc2ccccc2)CCN(Cc2cc(OC)c(O)cc2Cl)CC1		-15.4%
CCNC(=O)C1CCCN(C(=O)c2ccc(OC)cc2OC)CC1 (stereo not given)		10.3%
COc1ccccc1Cc1c(-c2ccc(Cl)cc2)nc2c3ccccc3ccn12		-8.84%
